From PubChem BioAssay AID1159580 (chemical genetic matrix, 2015)
“And” between values parts separate entries of the source, which are not always exact repeats. Equal entries are not always repeated. Among all 5,500 compounds or so, about 2,000 (36%) were called active. About 18% were inconclusive and are not listed. Rule as the data show it: active = normalized growth mostly below about 0.91 (no sharp cut-off); inconclusive = no clear call, values can overlap the other calls; inactive = mostly above about 0.92. This is one part of the list.

Experiment: chemical genetic growth profiling, strain panel (AID 1159580);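 also: tested at 20 µM; growth read once vehicle control cultures reached saturation at 30 °C; 1 = growth at the plate median or of vehicle wells; lower values mean less growth of the strain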
Details: growth OD

Measured: normalized growth

CCCOc1ccccc1-c1nc2n[nH]nc2c(=O)[nH]1
inactive: S. cerevisiae deletion strains, locus YJL187C, strain SWE1 (second series), hits give low values 0.992 | S. cerevisiae deletion strains, locus YJL187C, strain SWE1, hits give low values 1 | S. cerevisiae deletion strains, locus YJR043C, strain POL32, hits give low values 0.995 | S. cerevisiae deletion strains, locus YJR075W, strain HOC1, hits give low values 0.979 | S. cerevisiae deletion strains, locus YKL009W, strain mrt4, hits give low values 1 | S. cerevisiae deletion strains, locus YKL068W, hits give low values 0.999 | S. cerevisiae deletion strains, locus YKL085W, strain MDH1 (second series), hits give low values 1 | S. cerevisiae deletion strains, locus YKL085W, strain MDH1, hits give low values 1 | S. cerevisiae deletion strains, locus YKL160W, strain elf1, hits give low values 0.974 | S. cerevisiae deletion strains, locus YKL190W, strain CNB1, hits give low values 1 | S. cerevisiae deletion strains, locus YKR001C, strain vps1, hits give low values 1.01 | S. cerevisiae deletion strains, locus YKR026C, strain gcn3, hits give low values 1 | S. cerevisiae deletion strains, locus YKR091W, strain srl3, hits give low values 1 | S. cerevisiae deletion strains, locus YLL001W, strain dnm1, hits give low values 0.995 | S. cerevisiae deletion strains, locus YLL026W, hits give low values 1.01 | S. cerevisiae deletion strains, locus YLL041C, strain sdh2, hits give low values 0.994 | S. cerevisiae deletion strains, locus YLR027C, strain aat2, hits give low values 1.01 | S. cerevisiae deletion strains, locus YLR039C, strain RIC1, hits give low values 1.05 | S. cerevisiae deletion strains, locus YLR058C, strain SHM2, hits give low values 0.997 | S. cerevisiae deletion strains, locus YLR102C, strain apc9, hits give low values 1.01 | S. cerevisiae deletion strains, locus YLR221C, strain rsa3, hits give low values 0.995 | S. cerevisiae deletion strains, locus YLR258W, strain gsy2, hits give low values 1.03 | S. cerevisiae deletion strains, locus YLR262C, strain YPT6 (second series), hits give low values 0.997 | S. cerevisiae deletion strains, locus YLR262C, strain YPT6, hits give low values 1.02 | S. cerevisiae deletion strains, locus YLR268W, strain sec22, hits give low values 1.01 | S. cerevisiae deletion strains, locus YLR320W, strain mms22, hits give low values 1.02 | S. cerevisiae deletion strains, locus YLR330W, strain CHS5, hits give low values 1.01 | S. cerevisiae deletion strains, locus YLR342W, strain FKS1 (second series), hits give low values 1.04 | S. cerevisiae deletion strains, locus YLR342W, strain FKS1, hits give low values 1.01 | S. cerevisiae deletion strains, locus YLR357W, strain rsc2, hits give low values 1.01 | S. cerevisiae deletion strains, locus YLR370C, strain arc18, hits give low values 0.996 | S. cerevisiae deletion strains, locus YLR371W, strain rom2, hits give low values 1.02 | S. cerevisiae deletion strains, locus YLR384C, strain iki3, hits give low values 1 | S. cerevisiae deletion strains, locus YLR418C, strain cdc73, hits give low values 1.02 | S. cerevisiae deletion strains, locus YML016C, strain PPZ1, hits give low values 1 | S. cerevisiae deletion strains, locus YML032C, strain rad52, hits give low values 1.02 | S. cerevisiae deletion strains, locus YML120C, strain ndi1, hits give low values 0.997 | S. cerevisiae deletion strains, locus YML124C, strain tub3, hits give low values 1 | S. cerevisiae deletion strains, locus YMR058W, strain fet3, hits give low values 1.01 | S. cerevisiae deletion strains, locus YMR078C, strain ctf18, hits give low values 1.01 | S. cerevisiae deletion strains, locus YMR125W, strain sto1, hits give low values 1.01 | S. cerevisiae deletion strains, locus YMR129W, hits give low values 1 | S. cerevisiae deletion strains, locus YMR205C, strain PFK2, hits give low values 1.03 | S. cerevisiae deletion strains, locus YMR223W, strain ubp8, hits give low values 1.01 | S. cerevisiae deletion strains, locus YMR231W, strain pep5, hits give low values 1.01 | S. cerevisiae deletion strains, locus YMR307W, strain GAS1, hits give low values 1.08 and 0.984 | S. cerevisiae deletion strains, locus YNL067W, strain RPL9B, hits give low values 1 | S. cerevisiae deletion strains, locus YNL071W, strain lat1, hits give low values 1 | S. cerevisiae deletion strains, locus YNL153C, strain GIM3, hits give low values 1.04 | S. cerevisiae deletion strains, locus YNL175C, strain NOP13, hits give low values 1.02 | S. cerevisiae deletion strains, locus YNL197C, strain WHI3, hits give low values 1.01 | S. cerevisiae deletion strains, locus YNL209W, strain ssb2, hits give low values 1 | S. cerevisiae deletion strains, locus YNL224C, strain SQS1, hits give low values 1 | S. cerevisiae deletion strains, locus YNL233W, strain BNI4, hits give low values 0.995 | S. cerevisiae deletion strains, locus YNL248C, strain rpa49, hits give low values 0.957 | S. cerevisiae deletion strains, locus YNL250W, strain rad50, hits give low values 1 | S. cerevisiae deletion strains, locus YNL271C, strain bni1, hits give low values 1.01 | S. cerevisiae deletion strains, locus YNL298W, strain CLA4, hits give low values 1.02 | S. cerevisiae deletion strains, locus YNL307C, strain MCK1, hits give low values 1.02 | S. cerevisiae deletion strains, locus YNL322C, strain KRE1 (second series), hits give low values 0.998 | S. cerevisiae deletion strains, locus YNR049C, strain mso1, hits give low values 1 | S. cerevisiae deletion strains, locus YNR052C, strain pop2, hits give low values 1.01 | S. cerevisiae deletion strains, locus YOL006C, strain TOP1, hits give low values 1 | S. cerevisiae deletion strains, locus YOL012C, strain htz1 1.16 | S. cerevisiae deletion strains, locus YOL147C, strain pex11, hits give low values 1.01 | S. cerevisiae deletion strains, locus YOR001W, strain rrp6, hits give low values 0.971 | S. cerevisiae deletion strains, locus YOR061W, strain CKA2, hits give low values 1.01 | S. cerevisiae deletion strains, locus YOR069W, strain VPS5, hits give low values 1 | S. cerevisiae deletion strains, locus YOR070C, strain gyp1, hits give low values 0.999 | S. cerevisiae deletion strains, locus YOR080W, strain dia2, hits give low values 1.01 | S. cerevisiae deletion strains, locus YOR083W, strain WHI5 (second series), hits give low values 1.02 | S. cerevisiae deletion strains, locus YOR083W, strain WHI5, hits give low values 0.962 | S. cerevisiae deletion strains, locus YOR106W, strain vam3, hits give low values 0.981 | S. cerevisiae deletion strains, locus YOR136W, strain idh2, hits give low values 1.01 | S. cerevisiae deletion strains, locus YOR144C, strain elg1, hits give low values 1.01 | S. cerevisiae deletion strains, locus YOR184W, strain ser1, hits give low values 1.01 | S. cerevisiae deletion strains, locus YOR265W, strain rbl2, hits give low values 1 | S. cerevisiae deletion strains, locus YOR270C, strain vph1, hits give low values 0.98 | S. cerevisiae deletion strains, locus YOR290C, strain snf2, hits give low values 0.992 | S. cerevisiae deletion strains, locus YOR316C, strain cot1, hits give low values 1.01 | S. cerevisiae deletion strains, locus YPL051W, strain arl3, hits give low values 0.991 | S. cerevisiae deletion strains, locus YPL078C, strain atp4, hits give low values 0.981 | S. cerevisiae deletion strains, locus YPL106C, strain sse1, hits give low values 1.02 | S. cerevisiae deletion strains, locus YPL240C, strain hsp82, hits give low values 1.01 | S. cerevisiae deletion strains, locus YPR119W, strain clb2, hits give low values 1.01 | S. cerevisiae deletion strains, locus YPR141C, strain kar3, hits give low values 1 | S. cerevisiae deletion strains, locus YPR163C, strain tif3, hits give low values 1.02 | S. cerevisiae deletion strains, locus YPR167C, strain met16, hits give low values 1.02 | S. cerevisiae deletion strains, strain wtn01, hits give low values 1.02 | S. cerevisiae strains, strain wild type, hits give low values 1.01
